Of roughly 7,900 targets only a part is listed; those with a hit were picked by preference. About 0.6% of all pairs of compound and target were hits.
Experiments:
Test in all cases: log2 fold change, soluble protein after heating vs DMSO (PISA); higher = thermal stabilisation; K562 cells, 10 uM, 30 min; active = over 0.2 and 3.5 SD of the protein, either way, in both replicates (recomputed)
[1] = compound: C1=CC=C(C=C1)[C@H](COC2=CC3=C(C=C2)NC(=O)N3)NC(=O)C4=CC=CN(C4=O)CC5=CC(=C(C=C5)F)F
In short: (§1)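 K562 cells at 2×10^6 cells/mL were treated for 30 min with 10 μM compound, and aliquots were heated for 3 min over 48°C-58°C before pooling. Extraction used PBS with 0.5% NP-40 at 4°C, and soluble protein was the supernatant after 21,000xg for 90 min, measured by TMTpro 16plex LC-MS/MS with channel sums equalised. Thermal stability values, relative to control samples and from duplicates, are log2 fold changes.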

[2] = compound: CC1=C(SC2=C1C(=N[C@H](C3=NN=C(N32)C)CC(=O)N)C4=CC=C(C=C4)Cl)C
In short: as §1

[3] = compound: CC1=C2C(=CC=C1)N=C(N(C2=O)C3=CC=CC=C3C)CN4C=NC5=C(N=CN=C54)N
In short: as §1

[4] = compound: Cc1sc2c(c1C)C(c1ccc(Cl)cc1)=N[C@@H](CC(=O)OC(C)(C)C)c1nnc(C)n1-2
In short: as §1

[5] = compound: c1ccc([C@@H]2C[C@H]2NC2CCNCC2)cc1
In short: as §1

Measured: log2 fold change

RRAGB (UniProt Q5VZM2)
inactive: [1] 0.046 | [2] -0.028 | [3] -0.088 | [4] -0.01 | [5] 0.02

RB1 (UniProt P06400)
inactive: [1] -0.038 | [2] 0.064 | [3] 0.048 | [4] 0.011 | [5] 0

RPRD1B (UniProt Q9NQG5)
Sequence of UniProt Q9NQG5 (Q9NQG5 whole entry, looked up): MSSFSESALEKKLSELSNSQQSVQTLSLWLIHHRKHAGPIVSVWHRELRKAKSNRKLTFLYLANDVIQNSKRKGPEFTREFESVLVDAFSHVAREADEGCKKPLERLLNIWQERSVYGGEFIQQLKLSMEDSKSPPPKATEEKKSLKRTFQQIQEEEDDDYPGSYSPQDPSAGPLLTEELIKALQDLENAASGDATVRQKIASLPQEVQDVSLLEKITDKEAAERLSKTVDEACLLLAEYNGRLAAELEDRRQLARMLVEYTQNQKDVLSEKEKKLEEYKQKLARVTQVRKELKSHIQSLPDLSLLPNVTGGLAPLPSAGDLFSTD
inactive: [1] -0.006 | [2] 0.06 | [3] 0.043 | [4] 0.009 | [5] 0.014

RPS14 (UniProt P62263)
inactive: [1] 0.041 | [2] -0.162 | [3] -0.238 | [4] 0.078 | [5] -0.036

RPS15 (UniProt P62841)
inactive: [1] 0.126 | [2] -0.113 | [3] -0.02 | [4] 0.122 | [5] 0.106

RNF185 (UniProt Q96GF1)
Sequence of UniProt Q96GF1 (Q96GF1 whole entry, looked up): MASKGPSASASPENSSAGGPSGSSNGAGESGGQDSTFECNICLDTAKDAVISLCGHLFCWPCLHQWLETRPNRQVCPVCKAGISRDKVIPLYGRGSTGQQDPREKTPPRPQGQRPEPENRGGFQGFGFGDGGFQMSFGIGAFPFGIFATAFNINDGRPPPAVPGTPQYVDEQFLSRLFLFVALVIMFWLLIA
inactive: [1] -0.157 | [2] 0 | [3] 0.006 | [4] 0.104 | [5] -0.168

SHROOM2 (UniProt Q13796)
inactive: [1] 0.105 | [2] 0.102 | [3] 0.103 | [4] -0.008 | [5] -0.072

SENP6 (UniProt Q9GZR1)
inactive: [1] 0.023 | [2] 0.014 | [3] 0.048 | [4] 0.022 | [5] 0.056

RNF2 (UniProt Q99496)
inactive: [1] 0.067 | [2] 0.014 | [3] 0.153 | [4] 0.064 | [5] 0.085

RNASEH2A (UniProt O75792)
Sequence of UniProt O75792 (O75792 whole entry, looked up): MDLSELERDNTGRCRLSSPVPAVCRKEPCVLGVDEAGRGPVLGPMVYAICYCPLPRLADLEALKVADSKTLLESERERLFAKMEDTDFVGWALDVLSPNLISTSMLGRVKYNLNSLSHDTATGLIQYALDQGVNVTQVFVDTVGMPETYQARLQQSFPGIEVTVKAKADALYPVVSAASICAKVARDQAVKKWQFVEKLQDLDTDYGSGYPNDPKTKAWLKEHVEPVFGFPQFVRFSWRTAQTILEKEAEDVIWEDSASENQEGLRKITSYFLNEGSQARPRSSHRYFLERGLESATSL
inactive: [1] -0.008 | [2] 0.065 | [3] 0.183 | [4] -0.025 | [5] -0.01

SEH1L isoform 1 (UniProt Q96EE3)
inactive: [1] -0.003 | [2] 0.06 | [3] -0.003 | [4] -0.014 | [5] 0.017

ROR2 (UniProt Q01974)
inactive: [1] -0.062 | [2] 0.004 | [3] 0.023 | [4] -0.048 | [5] -0.035

SCAMP2 (UniProt O15127)
Sequence of UniProt O15127 (O15127 whole entry, looked up): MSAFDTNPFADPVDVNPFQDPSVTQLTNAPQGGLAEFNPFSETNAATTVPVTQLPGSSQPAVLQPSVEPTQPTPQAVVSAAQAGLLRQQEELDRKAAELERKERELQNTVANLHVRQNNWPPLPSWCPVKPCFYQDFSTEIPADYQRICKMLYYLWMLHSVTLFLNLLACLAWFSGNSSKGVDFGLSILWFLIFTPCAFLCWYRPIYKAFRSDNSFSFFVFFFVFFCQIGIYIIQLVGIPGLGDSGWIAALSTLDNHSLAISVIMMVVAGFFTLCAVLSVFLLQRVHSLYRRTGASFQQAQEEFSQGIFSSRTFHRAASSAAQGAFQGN
inactive: [1] 0.061 | [2] 0.026 | [3] -0.041 | [4] -0.105 | [5] -0.048

RAB5IF isoform 5 (UniProt Q9BUV8)
Sequence of UniProt Q9BUV8 (Q9BUV8 whole entry, looked up): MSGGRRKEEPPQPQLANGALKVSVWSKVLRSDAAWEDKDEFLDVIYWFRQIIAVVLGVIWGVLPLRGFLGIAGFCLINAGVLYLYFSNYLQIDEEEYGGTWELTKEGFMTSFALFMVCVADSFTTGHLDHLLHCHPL
inactive: [1] 0.003 | [2] 0.101 | [3] 0.024 | [4] -0.08 | [5] 0.028

RAD50, A0A494C0Y7
inactive: [1] -0.1 | [2] -0.003 | [3] 0.194 | [4] 0.104 | [5] 0.118

RBM8A (UniProt Q9Y5S9)
inactive: [1] -0.02 | [2] -0.005 | [3] -0.062 | [4] 0.029 | [5] 0.045

SH3GLB2 (UniProt Q9NR46)
inactive: [1] -0.029 | [2] 0.064 | [3] 0.029 | [4] 0.004 | [5] -0.063

SIDT2 isoform 2 (UniProt Q8NBJ9)
inactive: [1] -0.005 | [2] -0.005 | [3] 0.018 | [4] -0.115 | [5] 0.088

RMC1 (UniProt Q96DM3)
Sequence of UniProt Q96DM3 (Q96DM3 whole entry, looked up): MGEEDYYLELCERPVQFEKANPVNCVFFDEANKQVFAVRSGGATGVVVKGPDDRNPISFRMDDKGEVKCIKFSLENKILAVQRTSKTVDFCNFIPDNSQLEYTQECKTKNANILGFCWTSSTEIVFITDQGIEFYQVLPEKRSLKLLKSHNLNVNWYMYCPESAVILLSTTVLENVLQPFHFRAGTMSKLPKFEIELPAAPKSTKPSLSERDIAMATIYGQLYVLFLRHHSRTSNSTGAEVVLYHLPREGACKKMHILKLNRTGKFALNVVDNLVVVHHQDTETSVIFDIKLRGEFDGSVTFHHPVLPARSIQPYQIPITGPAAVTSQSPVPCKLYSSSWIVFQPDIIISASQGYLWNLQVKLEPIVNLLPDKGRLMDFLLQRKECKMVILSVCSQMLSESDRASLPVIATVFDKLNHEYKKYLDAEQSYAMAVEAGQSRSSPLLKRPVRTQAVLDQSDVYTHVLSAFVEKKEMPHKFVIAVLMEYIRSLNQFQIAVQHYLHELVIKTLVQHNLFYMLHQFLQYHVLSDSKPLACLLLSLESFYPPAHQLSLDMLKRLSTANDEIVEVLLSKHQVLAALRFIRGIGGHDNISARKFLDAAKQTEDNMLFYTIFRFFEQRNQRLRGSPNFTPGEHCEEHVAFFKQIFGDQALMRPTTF
inactive: [1] -0.009 | [2] 0.064 | [3] 0.1 | [4] 0.019 | [5] 0.063

SCG3 (UniProt Q8WXD2)
inactive: [1] 0.131 | [2] 0.034 | [3] 0.09 | [4] 0 | [5] 0.051

RPS3 (UniProt P23396)
inactive: [1] 0.055 | [2] -0.118 | [3] -0.127 | [4] 0.083 | [5] 0.015

RABGAP1L isoform 5 (UniProt Q5R372)
inactive: [1] 0.027 | [2] 0.027 | [4] 0.113 | [5] 0.066

SDC3 (UniProt O75056)
inactive: [2] -0.012 | [3] 0.071 | [4] -0.044 | [5] 0.052

SCYL3 isoform 2 (UniProt Q8IZE3)
Sequence of UniProt Q8IZE3 (Q8IZE3 whole entry, looked up): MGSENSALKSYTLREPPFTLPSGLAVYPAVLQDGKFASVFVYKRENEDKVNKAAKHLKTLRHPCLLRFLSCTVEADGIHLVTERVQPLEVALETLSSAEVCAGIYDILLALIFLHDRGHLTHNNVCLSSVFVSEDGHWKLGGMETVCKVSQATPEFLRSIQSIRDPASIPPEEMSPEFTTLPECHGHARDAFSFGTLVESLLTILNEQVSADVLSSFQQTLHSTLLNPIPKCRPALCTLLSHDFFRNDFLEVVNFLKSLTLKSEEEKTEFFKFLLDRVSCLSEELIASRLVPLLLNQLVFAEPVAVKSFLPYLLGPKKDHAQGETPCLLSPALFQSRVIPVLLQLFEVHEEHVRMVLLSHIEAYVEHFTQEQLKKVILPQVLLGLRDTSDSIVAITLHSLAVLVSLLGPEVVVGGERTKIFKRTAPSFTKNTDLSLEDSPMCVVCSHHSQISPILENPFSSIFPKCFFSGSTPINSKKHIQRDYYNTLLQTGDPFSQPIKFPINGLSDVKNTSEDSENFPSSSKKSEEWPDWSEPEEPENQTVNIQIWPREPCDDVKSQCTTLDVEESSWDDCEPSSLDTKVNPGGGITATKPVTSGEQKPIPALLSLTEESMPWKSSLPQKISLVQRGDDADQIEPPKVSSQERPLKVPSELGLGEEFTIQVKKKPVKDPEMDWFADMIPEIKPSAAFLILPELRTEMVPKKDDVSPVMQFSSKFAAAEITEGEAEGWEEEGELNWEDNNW
inactive: [1] -0.014 | [2] -0.006 | [3] 0.055 | [4] 0.041 | [5] -0.113

RSF1 (UniProt Q96T23)
Sequence of UniProt Q96T23 (Q96T23 whole entry, looked up): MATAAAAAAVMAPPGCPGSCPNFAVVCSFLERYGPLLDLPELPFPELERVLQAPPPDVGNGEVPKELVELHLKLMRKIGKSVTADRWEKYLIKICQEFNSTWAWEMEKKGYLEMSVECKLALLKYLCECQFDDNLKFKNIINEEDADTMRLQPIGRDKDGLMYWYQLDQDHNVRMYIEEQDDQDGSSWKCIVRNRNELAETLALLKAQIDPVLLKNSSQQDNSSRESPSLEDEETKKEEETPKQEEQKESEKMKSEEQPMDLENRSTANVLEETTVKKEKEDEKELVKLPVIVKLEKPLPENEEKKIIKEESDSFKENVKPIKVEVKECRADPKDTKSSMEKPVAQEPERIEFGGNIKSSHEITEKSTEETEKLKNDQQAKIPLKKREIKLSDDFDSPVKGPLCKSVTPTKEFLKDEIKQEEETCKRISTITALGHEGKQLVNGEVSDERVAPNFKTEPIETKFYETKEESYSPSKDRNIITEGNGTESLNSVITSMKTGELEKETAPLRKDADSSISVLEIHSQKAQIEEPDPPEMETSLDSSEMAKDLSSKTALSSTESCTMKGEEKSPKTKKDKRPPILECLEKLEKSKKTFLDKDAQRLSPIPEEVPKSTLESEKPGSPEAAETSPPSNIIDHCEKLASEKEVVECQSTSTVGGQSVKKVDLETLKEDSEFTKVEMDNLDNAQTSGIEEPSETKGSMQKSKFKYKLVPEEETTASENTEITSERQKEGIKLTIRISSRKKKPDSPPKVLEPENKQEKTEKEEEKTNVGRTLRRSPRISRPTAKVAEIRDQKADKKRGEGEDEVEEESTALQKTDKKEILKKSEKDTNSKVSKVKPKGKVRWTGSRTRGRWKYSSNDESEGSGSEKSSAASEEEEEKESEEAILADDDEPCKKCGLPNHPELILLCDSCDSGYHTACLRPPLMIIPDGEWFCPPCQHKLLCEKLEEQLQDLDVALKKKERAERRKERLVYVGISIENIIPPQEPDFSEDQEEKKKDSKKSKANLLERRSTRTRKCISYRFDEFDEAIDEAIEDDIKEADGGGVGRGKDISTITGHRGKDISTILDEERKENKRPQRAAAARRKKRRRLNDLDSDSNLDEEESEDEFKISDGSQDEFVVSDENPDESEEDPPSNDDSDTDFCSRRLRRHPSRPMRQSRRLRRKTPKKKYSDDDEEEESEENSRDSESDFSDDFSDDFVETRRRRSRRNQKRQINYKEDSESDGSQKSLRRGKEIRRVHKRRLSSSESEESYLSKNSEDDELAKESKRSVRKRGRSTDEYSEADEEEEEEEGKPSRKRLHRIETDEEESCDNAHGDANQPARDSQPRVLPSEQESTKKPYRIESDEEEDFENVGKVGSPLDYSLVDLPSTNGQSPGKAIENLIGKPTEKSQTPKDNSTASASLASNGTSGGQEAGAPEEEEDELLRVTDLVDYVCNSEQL
inactive: [1] -0.102 | [2] 0.091 | [3] 0.096 | [4] -0.061 | [5] -0.018

From the supplement of paper PMC10849652
